# Reference: PubChem BioAssay
# A number with no mark means an inactive call. Unless noted, no rule for the calls is given here.
# Test: ATP-based viability of Huh7 replicon cells – cell-based, CellTiter-Glo luminescence, basal, 48 h, cytotoxicity control for HCV replication inhibitor project, primary screen (AID 1143);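 also: Huh7 hepatoma cells carrying a hepatitis C replication reporter with no stimulus; test concentration not given here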
# Details: higher = more signal, called active from +8 up or from −8 down
row,SMILES,z-score
1,CO[C@H]1COC(=O)[C@H](CCSC)NC(=O)CC=C[C@@H](C)[C@H](OC)COC(=O)[C@@H](OCc2ccccc2)C=C[C@@H]1C,-1.45
2,COc1ccc(OC[C@H]2CN3[C@@H](CC[C@@H](C)[C@@H]3c3ccc(Br)cc3)C(=O)O2)cc1,-0.202
3,COc1ccc(O[C@H]2C=C[C@@H](c3ccccc3)O[C@@H]2CO)cc1,-1.12

# Test: Pseudomonas biofilm growth suppression – PAO1 strain, BacTiter-Glo luminescence, LB-PBS, primary screen (AID 1144)
# Details: P. aeruginosa PAO1 biofilm, 12 h, higher = more signal
row,SMILES,z-score
1,CC(=O)OC[C@H]1O[C@@H](ON=C(C)C)[C@H](OC(C)=O)[C@@H](OC(C)=O)[C@@H]1OC(C)=O,-0.291
2,CC(C)=CCCC(C)=CCON=C1[C@H]2CCn3c(=O)n(-c4ccccc4)c(=O)n3[C@H]2[C@H](O)[C@@H]2O[C@H]12,-0.044
3,COC(=O)CC=C[C@@H](C)[C@@H](C=NOC[C@@H](C)[C@H](OCc1ccccc1)C(C)C)OC,-0.0142
4,CCOC(=O)CCN1C(=O)[C@H]2[C@H]3[C@H](O)[C@H](O)CC(=NO[C@@H]4O[C@H](CO)[C@@H](O)[C@H](O)[C@H]4O)[C@@H]3CC[C@H]2C1=O,1.24
5,COC(=O)[C@H](C)NC(=O)CCC1CC(OC(=O)NCc2ccc3c(c2)OCO3)CC2(CCCC(COC(=O)NCCc3ccc(Cl)cc3)O2)O1 (stereo not given in full),-0.0135
6,CC(CCN1CCCc2nc(C)c(C)cc21)=NOC[C@@H](O)COCc1ccco1,-0.837
7,CC(CCN1CCCCc2nc(C)c(C)cc21)=NO[C@@H](C)c1cc(-c2c(C)cc(C)cc2C)no1,-0.425
8,C[C@H]1CC[C@@H](C(=O)O)N[C@@H]1c1ccc(C#Cc2ccccc2)cc1,0.696
9,COc1ccc(O[C@H]2C=C[C@@H](c3ccccc3)O[C@@H]2COC(=O)NCc2cccc3ccccc23)cc1,0.928
10,CC(C)CON=C1C[C@@H](O)[C@@H](O)[C@@H]2[C@@H]3C(=O)N(C(C)(C)C)C(=O)[C@@H]3CC[C@@H]12,-0.811
11,CC(C)CON=C1[C@H]2CCn3c(=O)n(C)c(=O)n3[C@H]2[C@H](O)[C@@H]2O[C@H]12,-0.279
12,CCOC(=O)CCN1C(=O)[C@H]2[C@H]3[C@H](O)[C@H](O)CC(=O)[C@@H]3CC[C@H]2C1=O,-0.401
13,CC1(C)O[C@H]2OC([C@H](O)CON3C(=O)c4ccccc4C3=O)[C@H](O)[C@H]2O1 (stereo not given in full),0.425
14,COc1cccc([C@H](O)Cn2cc(-c3ccc(CON=C(C)C)cc3)nn2)c1,-0.24
15,COCC#Cc1ccc([C@@H]2N[C@H](C(=O)O)CC[C@H]2C)cc1,-1.73
16,O=C1C[C@H](c2ccccc2)[C@H](c2ccc(Br)cc2)O1,-1.42
17,CCCNC(=O)OC[C@H]1O[C@H](CCON=C[C@@H](NS(=O)(=O)c2ccc(C)cc2)[C@H](C)C=CCC(=O)OC)C=C[C@@H]1Oc1ccc(OC)cc1,0.169
18,CCOC(=O)[C@H](Cc1ccccc1)NC(=O)CCC1CC(OC(=O)NCCc2ccc(F)cc2)CC2(CCCC(COC(=O)NCCOc3ccccc3)O2)O1 (stereo not given in full),-0.661
19,C=CC[C@@H]1C=C[C@H](Oc2ccc(C)cc2)[C@@H](COC(=O)NCc2cccc3ccccc23)O1,-0.607
20,O=C1C2=CC[C@H]3C(=O)N(C[C@@H]4CCCO4)C(=O)[C@H]3[C@H]2[C@H](O)[C@@H]2O[C@H]12,0.846
21,CSCC[C@@H]1NC(=O)CC=C[C@@H](C)COC(=O)[C@H](C)COC1=O,-1.66
22,COC(=O)[C@H](Cc1ccccc1)NC(=O)[C@@H](C)CO,-1.61
23,O=C1[C@H]2[C@H]3[C@H](O)[C@H](O)CC(=NOCc4ccccc4)[C@@H]3CC[C@H]2C(=O)N1c1cccc(Oc2ccccc2)c1,1.31
24,CC(C)C(=O)N[C@H]1CCCN1C(=O)C=Cc1ccccc1,0.186
25,CCN1C(=O)[C@H]2[C@H]3[C@H](O)[C@H](O)CC(=NOCC(C)C)[C@H]3CC[C@H]2C1=O,0.138
26,C#CCCCON=C1[C@H]2CCn3c(=O)n(Cc4cc5c(cc4Cl)OCO5)c(=O)n3[C@H]2[C@H](O)[C@@H]2O[C@H]12,-0.55
27,COC(=O)[C@H](C)NC(=O)CCC1CC(OC(=O)NCc2cccc3ccccc23)CC2(CCCC(COC(=O)NCCOc3ccccc3)O2)O1 (stereo not given in full),0.0153
